From PubChem BioAssay (NCI) come the findings set out here.

This is part of a sample that, as a whole, favours compounds with a hit. Of some 83,000 tested, about 20% had one in any assay.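 Treatment: one concentration, 48 hours, 96-well format. Scoring: percent growth, with anything below 10 considered active.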 Values without a mark were called inactive. Active and inactive are the calls of the source.

Test systems include NCI-H23 lung; NCI-H226 lung; NCI-H322M lung; NCI-H460 lung; HOP-92 NSCLC; NCI-H522 lung; A549/ATCC NSCLC; 786-0 renal; COLO 205 colon; DU-145 prostate; K-562 leukemia; MALME-3M melanoma; MDA-MB-231 breast; RXF 393 renal; SF-268 CNS; SF-295 CNS; SF-539 CNS; UACC-257 melanoma; M14 melanoma.
Test in all cases: NCI-60 one-dose screen, 48 h (100 = growth as untreated, 0 = no growth, -100 = all killed)
Common to all, as to conditions: 10 µM unless noted

With `CN(C)CCNc1ccc2ncc(C#Cc3cncc(C(=O)Nc4ccc(CN5CCN(C)CC5)c(C(F)(F)F)c4)c3)n2n1`, the growth in the assay with NCI-H23 lung is -62.4% (active); with NCI-H226 lung, 33.4%; in the assay with NCI-H322M lung it was 6.14% (active); in the assay with NCI-H460 lung it was 9.62% (active); in the assay with HOP-92 NSCLC, -4.93% (active); with NCI-H522 lung, -61.8% (active). Moreover, the growth was 29.1% in the assay on A549/ATCC NSCLC; 4.34% (active) in the assay on 786-0 renal; -32.3% (active) in the assay on COLO 205 colon; 18.9% in the assay on DU-145 prostate; 2.29% (active) in the assay with K-562 leukemia; 17.4% in the assay on MALME-3M melanoma. For the same compound, the growth in the assay on MDA-MB-231 breast was -18.2% (active); in the assay with RXF 393 renal it was -75.1% (active); with SF-268 CNS, -50.9% (active); in the assay on SF-295 CNS it was 45.2%; with SF-539 CNS, -71.8% (active); in the assay with UACC-257 melanoma it was 74.9%. In addition, the growth in the assay with M14 melanoma was 54.1%.
As for `O=c1c2cc(-c3ccc(F)cc3F)ccc2n(Nc2ccccc2)c(=O)n1-c1cccc(C(F)(F)F)c1`, the growth is 2.36% (active) in the assay with NCI-H23 lung; 14.7% in the assay with NCI-H226 lung; 7.15% (active) in the assay on NCI-H322M lung; 9.35% (active) with NCI-H460 lung; -33.3% (active) with HOP-92 NSCLC; -5.32% (active) in the assay with NCI-H522 lung. Also, the growth in the assay with A549/ATCC NSCLC was 10.5%; with 786-0 renal, 48.2%; in the assay with COLO 205 colon, 74.1%; in the assay with DU-145 prostate, 26.6%; in the assay with K-562 leukemia, 6.95% (active); with MALME-3M melanoma it was -18.4% (active). The growth in the assay with MDA-MB-231 breast is -5.2% (active); in the assay on RXF 393 renal it was 5.77% (active); in the assay on SF-268 CNS, 22%; in the assay on SF-295 CNS, -2.47% (active); in the assay on SF-539 CNS, 18%; in the assay with UACC-257 melanoma, -1.25% (active). For the same compound, the growth in the assay on M14 melanoma was 21.6%.
As for `Cc1cc(=O)[nH]c(O)c1C#N`, the growth in the assay with NCI-H23 lung is 100%; with NCI-H226 lung, 101%; in the assay with NCI-H322M lung, 98.1%; in the assay with NCI-H460 lung it was 108%; in the assay on HOP-92 NSCLC, 97.4%; with NCI-H522 lung, 101%. The growth was 103% with A549/ATCC NSCLC; 103% with 786-0 renal; 107% in the assay with COLO 205 colon; 108% in the assay with DU-145 prostate; 99.2% with K-562 leukemia; 105% in the assay with MALME-3M melanoma. Further, the growth with MDA-MB-231 breast is 98.2%; with RXF 393 renal it was 114%; in the assay on SF-268 CNS it was 103%; in the assay on SF-295 CNS it was 102%; in the assay on SF-539 CNS, 97%; with UACC-257 melanoma, 100%. Also, the growth with M14 melanoma is 94.4%.
For the compound `CNCCN(C)c1ccc(Nc2cc(NC3CC3)n3ncc(C#N)c3n2)cc1NC(C)=O`, the growth in the assay with NCI-H23 lung was -5.36% (active); in the assay on NCI-H226 lung, 10.6%; in the assay with NCI-H322M lung, 10.5%; with NCI-H460 lung, 8.31% (active); with HOP-92 NSCLC it was -9.1% (active); with NCI-H522 lung it was -35.4% (active). Moreover, the growth with A549/ATCC NSCLC was 12%; in the assay on 786-0 renal it was 12.8%; in the assay on COLO 205 colon, 4.36% (active); in the assay on DU-145 prostate it was 17.5%; with K-562 leukemia, 10.7%; in the assay on MALME-3M melanoma it was -5.08% (active). Also, the growth in the assay on MDA-MB-231 breast was -6.44% (active); in the assay with RXF 393 renal, -24.5% (active); in the assay on SF-268 CNS, 7.24% (active); with SF-295 CNS, 12%; in the assay on SF-539 CNS, 6.65% (active); in the assay on UACC-257 melanoma, 8.4% (active). Also, the growth in the assay with M14 melanoma is -20.6% (active).
For the compound `CCOC(=O)c1c(NC(=O)c2ccc(C(F)(F)F)cc2)sc2c(CN3CCN(C)CC3)c(O)ccc12`, the growth with NCI-H23 lung is 56.4%; in the assay with NCI-H226 lung, -6.63% (active); in the assay with NCI-H322M lung it was 10.2%; with NCI-H460 lung, -70.7% (active); in the assay on HOP-92 NSCLC, 24.2%; in the assay with NCI-H522 lung, -21.3% (active). For the same compound, the growth with A549/ATCC NSCLC was -74.8% (active); with 786-0 renal, -93.6% (active); with COLO 205 colon, -67.5% (active); in the assay on DU-145 prostate it was -39.1% (active); in the assay with K-562 leukemia, -57.5% (active); in the assay on MALME-3M melanoma, -56.9% (active). Besides, the growth was -43.3% (active) in the assay on MDA-MB-231 breast; -86% (active) in the assay on RXF 393 renal; -49.5% (active) in the assay on SF-268 CNS; -58% (active) in the assay with SF-295 CNS; -89.7% (active) in the assay with SF-539 CNS; -13.5% (active) with UACC-257 melanoma. Also, in the assay with M14 melanoma, the growth was -26.1% (active).
In the case of `O=S1SC(c2ccccc2)=NN1c1cc(F)cc(F)c1` (stereo not drawn), the growth was 22.9% with NCI-H23 lung; 45.4% in the assay on NCI-H226 lung; 67.9% with NCI-H322M lung; 19.6% with NCI-H460 lung; -25.2% (active) in the assay with HOP-92 NSCLC; 34.6% in the assay on NCI-H522 lung. Besides, the growth is 26% in the assay with A549/ATCC NSCLC; 34.9% in the assay with 786-0 renal; 107% in the assay with COLO 205 colon; 57.2% in the assay with DU-145 prostate; 22.5% with K-562 leukemia; 75.5% in the assay on MALME-3M melanoma. The growth in the assay with MDA-MB-231 breast was 69.4%; in the assay on RXF 393 renal it was 52.2%; in the assay on SF-268 CNS, 54.3%; in the assay on SF-295 CNS it was 52.1%; in the assay with SF-539 CNS, 60.6%; in the assay on UACC-257 melanoma it was 69.3%. The growth in the assay on M14 melanoma is 20.6%.
For the compound `CN1CCN(c2ccc(Nc3nc(NCCNS(=O)(=O)c4ccc5ccccc5c4)c4sccc4n3)cc2)CC1`, the growth with NCI-H23 lung is 84.3%; in the assay on NCI-H226 lung it was 98.4%; in the assay on NCI-H322M lung, 83.7%; in the assay on NCI-H460 lung, 74.3%; with HOP-92 NSCLC, 47.8%; in the assay with NCI-H522 lung, 87.4%. In addition, the growth in the assay with A549/ATCC NSCLC was 84.3%; in the assay with 786-0 renal, 56.3%; in the assay with COLO 205 colon, 13.3%; with DU-145 prostate, 84%; in the assay with K-562 leukemia it was 1.59% (active); in the assay with MALME-3M melanoma, 2.39% (active). Also, the growth with MDA-MB-231 breast is 74.3%; with RXF 393 renal, 29.4%; in the assay on SF-268 CNS, 63.3%; in the assay on SF-295 CNS, 102%; with SF-539 CNS, 65%; with UACC-257 melanoma, 65.7%. In addition, the growth in the assay on M14 melanoma was -82.6% (active).
